Data published in PubChem BioAssay (NCI).
The panel holds about 83,000 compounds, 20% with a hit somewhere; the sample as a whole holds those more often.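 Testing used 96-well plates and a 48-hour single-concentration exposure. Example: -40 means 40% of the starting cells died.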 Active and inactive are the calls of the source. Rule for the calls: active = growth percent below 10; inactive = the rest.

Columns and labels:
Assay in all cases: NCI-60 one-dose screen, 48 h (100 = growth as untreated, 0 = no growth, -100 = all killed)
Conditions in all cases: 10 µM unless noted
[1] = system: SK-MEL-2 melanoma
[2] = system: EKVX NSCLC
[3] = system: SN12C renal
[4] = system: UO-31 renal
[5] = system: TK-10 renal
[6] = system: ACHN renal
[7] = system: CAKI-1 renal
[8] = system: A498 renal
[9] = system: CCRF-CEM leukemia
[10] = system: MOLT-4 leukemia

Measured: growth

CC(=O)O[C@H]1CC2CCC3C(CC[C@@]4(C)C3C[C@H]([N+]3(C)CCCCC3)[C@@H]4OC(C)=O)[C@@]2(C)C[C@@H]1N1CCCCC1 (stereo not given in full)
inactive: [1] 111% | [2] 97.7% | [3] 93% | [4] 83.3% | [5] 108% | [6] 104% | [7] 88.1% | [8] 111% | [9] 103% | [10] 98.9%

CCCCCCCCCCCCCCCCCCOc1ccccc1CC(=O)OCC[N+](C)(C)C
active: [7] 9.52% | [9] 5.24% | [10] -7.37%
inactive: [1] 64.8% | [2] 46.9% | [3] 10% | [4] 61.3% | [5] 18% | [6] 55.8% | [8] 45.1%

O=C(/C=C/c1cccc(Cl)c1)c1cccc(OCCCOc2cccc(C(=O)/C=C/c3cccc(Cl)c3)c2)c1
inactive: [1] 116% | [2] 99% | [3] 96.4% | [4] 66.8% | [5] 125% | [6] 97.3% | [7] 70.4% | [8] 102% | [9] 98.1% | [10] 96.9%

COc1ccc(CNc2c3ccccc3nc3ccccc23)cc1
inactive: [1] 60.1% | [2] 49.7% | [3] 32.2% | [4] 22.1% | [5] 49.5% | [6] 18.8% | [7] 29.3% | [8] 10% | [9] 39%
active: [10] 9.38%

CNC(=O)c1ccccc1Oc1nc(Nc2cc(OC)c(OC)c(OC)c2)ncc1Br
inactive: [2] 55.3% | [3] 75.8% | [4] 33% | [5] 50.5% | [6] 67.1% | [7] 37% | [9] 59.5% | [10] 68.6%
active: [1] 1.29% | [8] -18.3%

Cc1ccccc1/C=C/C(=O)c1cccc(OCCCOc2cccc(C(=O)/C=C/c3ccccc3C)c2)c1
inactive: [1] 102% [3 µM] | [2] 95.1% [3 µM] | [3] 91.8% [3 µM] | [4] 82.8% [3 µM] | [5] 108% [3 µM] | [6] 102% [3 µM] | [7] 77.5% [3 µM] | [8] 104% [3 µM] | [9] 96.2% [3 µM] | [10] 90% [3 µM]

NS(=O)(=O)c1ccc(N=Nc2c(O)n(Cc3ccccc3)c3ccc(Cl)cc23)cc1
inactive: [1] 98.6% | [2] 91.2% | [3] 87.3% | [4] 81.2% | [5] 95% | [6] 64.9% | [7] 64.4% | [8] 78.3% | [9] 96.2% | [10] 72.2%

COCCOc1cc2ncnc(N3CCN(c4ncc(S(=O)(=O)N5CCCCC5)cn4)CC3)c2cc1OCCOC
inactive: [1] 105% | [2] 104% | [3] 104% | [4] 78.1% | [5] 106% | [6] 115% | [7] 101% | [8] 92.1% | [9] 84.5% | [10] 91.9%

CCCCNC(=O)Oc1ccc(/C(=C(/C)Cc2ccc(OC)cc2)c2ccc(OCCN3CCCC3)cc2)cc1
inactive: [1] 85.2% | [2] 67.6% | [3] 72.6% | [4] 53.5% | [5] 81.2% | [6] 91.9% | [7] 70.5% | [8] 59.6% | [9] 46% | [10] 34.4%

CCOC(=O)c1nn(-c2ccc(S(N)(=O)=O)cc2)c2nc(C)cc(=O)n12
inactive: [1] 109% | [2] 104% | [3] 96.7% | [4] 86.1% | [5] 94.7% | [6] 108% | [7] 90.8% | [8] 88.3% | [9] 105% | [10] 119%

CSc1nc2ncc([N+](=O)[O-])c(=O)n2[nH]1
inactive: [1] 107% | [2] 100% | [3] 108% | [4] 87.5% | [5] 97.8% | [6] 103% | [7] 92.8% | [8] 88.3% | [9] 99.6% | [10] 129%

C/C(Cc1ccc(Cl)cc1)=C(\c1ccc(O)cc1)c1ccc(Cl)cc1
inactive: [1] 90.9% | [2] 83.9% | [3] 95.1% | [4] 85.1% | [5] 95.3% | [6] 99.5% | [7] 84.7% | [8] 116% | [9] 92.2% | [10] 81%

CCn1cc(C(=O)O)c(=O)c2cc(F)c(N3CCN(CC(=O)Nc4ccc(S(=O)(=O)Nc5nccc(C)n5)cc4)C(C)C3)c(F)c21 (stereo not given)
inactive: [1] 119% | [2] 111% | [3] 98% | [4] 83.3% | [5] 129% | [6] 102% | [7] 88.6% | [8] 111% | [9] 102% | [10] 123%

Cn1cc(C(=O)c2nc(-c3c[nH]c4ccccc34)no2)c2cc(F)ccc21
inactive: [1] 26.9% | [2] 57.5% | [3] 59.5% | [4] 42.4% | [5] 57.6% | [6] 49.6% | [7] 32.9% | [8] 25.3% | [9] 23.9% | [10] 38.9%

O=C(/C=C/c1ccccc1)Nc1ncc(Cc2ccccc2Cl)s1
active: [8] -6.96%
inactive: [1] 25.7% | [2] 38.2% | [3] 37.2% | [4] 39.2% | [5] 44.6% | [6] 33.3% | [7] 26.2% | [9] 15.9% | [10] 34.2%

COc1cc2ncnc(Nc3ccc(S(=O)(=O)Nc4cc(C)on4)cc3)c2cc1OCCCN1CCN(c2ccc(F)cc2)CC1
inactive: [1] 113% | [2] 109% | [3] 100% | [4] 77.5% | [5] 115% | [6] 97.4% | [7] 87.7% | [8] 91.9% | [9] 103% | [10] 102%

Cc1ccccc1/C=C/C(=O)c1cccc(OCCCCOc2cccc(C(=O)/C=C/c3ccccc3C)c2)c1
inactive: [1] 103% | [2] 94.6% | [3] 90.7% | [4] 80.7% | [5] 101% | [6] 101% | [7] 86% | [8] 86% | [9] 104% | [10] 94.5%

O=C(Nn1c2c(sc1=NC1CC1)C(=O)c1ccccc1C2=O)c1cc2ccc1CCc1ccc(cc1)CC2
inactive: [1] 49.5% | [2] 67.5% | [3] 30.9% | [4] 21.5% | [5] 115% | [6] 25.6% | [7] 30.8% | [8] 89.4% | [9] 22.6%
active: [10] 8.53%

CCC(C)(C)C(=O)O[C@H]1C[C@@H](C)C=C2C=C[C@H](C)[C@H](CC[C@@H]3CC(SCCN)CC(=O)O3)[C@H]21 (stereo not given in full)
inactive: [1] 91.1% | [2] 105% | [3] 77% | [4] 68.6% | [5] 92.1% | [6] 95.8% | [7] 83.9% | [8] 90.3% | [9] 12.1% | [10] 77.7%

Cc1ccc(C2=Nc3c(N)ncnc3NC(c3cccc(Nc4ccnc5cc(C(F)(F)F)ccc45)c3)C2)cc1 (stereo not given)
inactive: [2] 25.2% | [3] 50% | [4] 26.4% | [5] 64.7% | [6] 58.1% | [7] 21% | [8] 47.8%
active: [1] -11.1% | [9] 4.56% | [10] -2.37%

Cc1cccc(/C=C2\CN(C(=O)OC(C)(C)C)C/C(=C\c3cccc(C)c3)C2=O)c1
active: [9] 8.66%
inactive: [1] 95.3% | [2] 93.4% | [3] 95.4% | [4] 69% | [5] 96.1% | [6] 84% | [7] 73.5% | [8] 93.9% | [10] 51.8%

C=CC[Se]C(=O)Cc1c(C)n(C(=O)c2ccc(Cl)cc2)c2ccc(OC)cc12
inactive: [9] 10.5%
active: [1] 8.51% | [2] -62.6% | [3] -30.4% | [4] -80% | [5] -33.5% | [6] -61% | [7] -59.3% | [8] -28.1% | [10] 5.11%

CC(=O)n1nc(C(=O)OC(C)(C)c2ccccc2)c2ccccc21
inactive: [1] 105% | [2] 100% | [3] 86.9% | [4] 93.2% | [5] 101% | [6] 100% | [7] 84.5% | [8] 96.8% | [9] 83.1% | [10] 96.9%

COc1cc2cc(NCc3cccc(Cl)c3)nc(C)c2cc1OC
inactive: [1] 38.6% | [2] 60% | [3] 44.6% | [4] 36% | [5] 45.9% | [6] 43.5% | [7] 52% | [9] 27.5% | [10] 30.4%
active: [8] 7.63%
